Measured values from the supplement of paper PMC10849652.
The full data set covers some 8,800 targets. This sample favours those with a hit. About 0.5% of all pairs of compound and target were hits. Unmarked numbers belong to inactive results.

How the values were obtained:
Assay in all cases: log2 fold change, soluble protein after heating vs DMSO (PISA); higher = thermal stabilisation; K562 lysate, 10 uM; active = over 0.2 and 3.5 SD of the protein, either way, in both replicates (recomputed)
nilotinib = compound: Cc1cn(-c2cc(NC(=O)c3ccc(C)c(Nc4nccc(-c5cccnc5)n4)c3)cc(C(F)(F)F)c2)cn1 [nilotinib]
Summary of the method: (§1)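 A 30 min treatment with 10 μM compound was applied to crude K562 extract at 1 mg/mL protein in PBS pH 7.4 with 1 mM MgCl2. Heating for 3 min spanned 48°C-58°C, after which aliquots were pooled, adjusted to 0.5% NP-40 at 4°C and spun at 21,000xg for 90 min. TMTpro 16plex LC-MS/MS of the supernatant, with channel sums equalised, gave values recorded as log-two fold change in thermal stability against solvent controls, from duplicates.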

[1] = compound: Cc1nc(Nc2n[nH]c3c2CN(C(=O)N[C@H](CN(C)C)c2ccccc2)C3(C)C)c2sccc2n1
Summary of the method: as §1

dasatinib = compound: Cc1nc(Nc2ncc(C(=O)Nc3c(C)cccc3Cl)s2)cc(N2CCN(CCO)CC2)n1 [dasatinib]
Summary of the method: as §1

[2] = compound: Cc1ncc(-c2ccnc(Nc3ccc(S(C)(=O)=O)cc3)n2)n1C(C)C
Summary of the method: as §1

[3] = compound: Cn1cc(-c2ccc3c(c2)CCN3C(=O)Cc2cccc(C(F)(F)F)c2)c2c(N)ncnc21
Summary of the method: as §1

quisinostat = compound: Cn1cc(CNCC2CCN(c3ncc(C(=O)NO)cn3)CC2)c2ccccc21 [quisinostat]
Summary of the method: as §1

tipifarnib = compound: Cn1cncc1[C@@](N)(c1ccc(Cl)cc1)c1ccc2c(c1)c(-c1cccc(Cl)c1)cc(=O)n2C [tipifarnib]
Summary of the method: as §1

[4] = compound: NC(=O)Nc1cc(-c2cccc(F)c2)sc1C(=O)N[C@H]1CCCNC1
Summary of the method: as §1

[5] = compound: NC(=O)c1cnc(N[C@@H]2CCCC[C@@H]2N)nc1Nc1cccc(-n2nccn2)c1
Summary of the method: as §1

[6] = compound: NC1(c2ccc(-c3nc4ccn5c(=O)[nH]nc5c4cc3-c3ccccc3)cc2)CCC1
Summary of the method: as §1

[7] = compound: NCC(=O)Nc1ccc(-n2nc(C(F)(F)F)cc2-c2ccc3c(ccc4ccccc43)c2)cc1
Summary of the method: as §1

vorinostat = compound: O=C(CCCCCCC(=O)Nc1ccccc1)NO [vorinostat]
Summary of the method: as §1

silmitasertib = compound: O=C(O)c1ccc2c(c1)nc(Nc1cccc(Cl)c1)c1ccncc12 [silmitasertib]
Summary of the method: as §1

[8] = compound: O=C1NC(=O)C(c2cnc3ccccn23)=C1c1cn2c3c(cc(F)cc13)CN(C(=O)N1CCCCC1)CC2
Summary of the method: as §1

entospletinib = compound: c1cn2cc(-c3ccc4cn[nH]c4c3)nc(Nc3ccc(N4CCOCC4)cc3)c2n1 [entospletinib]
Summary of the method: as §1

Sequence of UniProt P35249 (P35249 whole entry, looked up): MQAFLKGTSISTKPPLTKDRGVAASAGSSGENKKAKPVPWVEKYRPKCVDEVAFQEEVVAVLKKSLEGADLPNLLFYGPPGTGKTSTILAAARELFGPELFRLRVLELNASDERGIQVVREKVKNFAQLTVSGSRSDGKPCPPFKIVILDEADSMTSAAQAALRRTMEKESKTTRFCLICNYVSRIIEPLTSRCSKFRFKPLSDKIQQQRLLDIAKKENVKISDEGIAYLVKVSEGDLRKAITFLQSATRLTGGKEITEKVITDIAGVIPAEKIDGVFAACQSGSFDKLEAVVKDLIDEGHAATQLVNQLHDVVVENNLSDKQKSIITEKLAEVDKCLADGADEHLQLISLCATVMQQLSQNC
Sequence of UniProt Q99643 (Q99643 whole entry, looked up): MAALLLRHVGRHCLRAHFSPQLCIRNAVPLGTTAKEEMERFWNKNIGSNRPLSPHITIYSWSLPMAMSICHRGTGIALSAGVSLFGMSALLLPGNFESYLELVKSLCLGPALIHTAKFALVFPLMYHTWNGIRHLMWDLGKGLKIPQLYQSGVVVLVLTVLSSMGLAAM
Sequence of UniProt Q8IZV5 (Q8IZV5 whole entry, looked up): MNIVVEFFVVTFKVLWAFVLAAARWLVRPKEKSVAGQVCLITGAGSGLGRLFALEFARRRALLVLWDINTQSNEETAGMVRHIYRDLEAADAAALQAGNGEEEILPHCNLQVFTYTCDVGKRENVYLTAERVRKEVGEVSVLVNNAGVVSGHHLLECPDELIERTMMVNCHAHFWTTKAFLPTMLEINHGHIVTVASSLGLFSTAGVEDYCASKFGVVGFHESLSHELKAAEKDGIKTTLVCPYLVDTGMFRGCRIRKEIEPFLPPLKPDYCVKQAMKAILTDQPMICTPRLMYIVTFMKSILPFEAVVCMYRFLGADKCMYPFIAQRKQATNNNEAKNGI
Sequence of UniProt Q8NBX0 (Q8NBX0 whole entry, looked up): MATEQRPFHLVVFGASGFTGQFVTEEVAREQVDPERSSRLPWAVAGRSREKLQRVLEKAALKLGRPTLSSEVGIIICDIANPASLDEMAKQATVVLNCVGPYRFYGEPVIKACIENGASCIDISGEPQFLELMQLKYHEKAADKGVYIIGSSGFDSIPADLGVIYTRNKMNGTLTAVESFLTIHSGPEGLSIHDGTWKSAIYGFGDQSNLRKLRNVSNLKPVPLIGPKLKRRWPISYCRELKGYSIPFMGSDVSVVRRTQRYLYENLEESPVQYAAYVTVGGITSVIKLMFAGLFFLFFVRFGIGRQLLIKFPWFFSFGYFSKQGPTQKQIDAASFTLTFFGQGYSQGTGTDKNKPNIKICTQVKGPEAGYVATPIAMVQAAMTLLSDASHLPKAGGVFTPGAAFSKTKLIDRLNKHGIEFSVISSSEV
Sequence of UniProt Q96HR9 (Q96HR9 whole entry, looked up): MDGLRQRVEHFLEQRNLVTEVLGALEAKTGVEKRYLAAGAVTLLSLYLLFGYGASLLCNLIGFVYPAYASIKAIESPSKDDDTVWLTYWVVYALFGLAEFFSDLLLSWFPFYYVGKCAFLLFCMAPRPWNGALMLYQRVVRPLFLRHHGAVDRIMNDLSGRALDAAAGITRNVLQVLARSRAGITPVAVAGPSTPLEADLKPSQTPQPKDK
Sequence of UniProt Q99708 (Q99708 whole entry, looked up): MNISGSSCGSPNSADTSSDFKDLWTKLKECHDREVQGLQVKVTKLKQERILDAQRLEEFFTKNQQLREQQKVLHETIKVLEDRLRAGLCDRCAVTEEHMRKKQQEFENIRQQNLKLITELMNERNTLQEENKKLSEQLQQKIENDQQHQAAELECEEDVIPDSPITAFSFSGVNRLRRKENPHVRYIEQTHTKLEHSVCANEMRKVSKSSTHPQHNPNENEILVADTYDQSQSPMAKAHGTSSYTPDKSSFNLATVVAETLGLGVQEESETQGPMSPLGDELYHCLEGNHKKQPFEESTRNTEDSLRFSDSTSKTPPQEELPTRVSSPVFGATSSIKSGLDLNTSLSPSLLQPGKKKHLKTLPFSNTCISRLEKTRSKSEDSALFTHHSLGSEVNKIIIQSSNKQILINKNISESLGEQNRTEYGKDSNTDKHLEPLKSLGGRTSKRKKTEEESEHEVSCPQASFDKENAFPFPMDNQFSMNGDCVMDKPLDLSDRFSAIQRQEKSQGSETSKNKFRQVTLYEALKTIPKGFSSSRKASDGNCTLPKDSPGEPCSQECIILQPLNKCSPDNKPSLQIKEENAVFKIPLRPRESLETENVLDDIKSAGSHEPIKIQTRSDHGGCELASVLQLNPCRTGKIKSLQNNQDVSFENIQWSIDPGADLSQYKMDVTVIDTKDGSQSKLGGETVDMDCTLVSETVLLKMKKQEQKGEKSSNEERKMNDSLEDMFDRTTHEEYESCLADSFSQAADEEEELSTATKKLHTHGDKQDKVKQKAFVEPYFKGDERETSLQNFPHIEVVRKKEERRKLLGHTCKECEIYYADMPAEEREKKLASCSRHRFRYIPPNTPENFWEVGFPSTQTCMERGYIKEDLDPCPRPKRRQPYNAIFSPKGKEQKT
Sequence of UniProt Q05823 (Q05823 whole entry, looked up): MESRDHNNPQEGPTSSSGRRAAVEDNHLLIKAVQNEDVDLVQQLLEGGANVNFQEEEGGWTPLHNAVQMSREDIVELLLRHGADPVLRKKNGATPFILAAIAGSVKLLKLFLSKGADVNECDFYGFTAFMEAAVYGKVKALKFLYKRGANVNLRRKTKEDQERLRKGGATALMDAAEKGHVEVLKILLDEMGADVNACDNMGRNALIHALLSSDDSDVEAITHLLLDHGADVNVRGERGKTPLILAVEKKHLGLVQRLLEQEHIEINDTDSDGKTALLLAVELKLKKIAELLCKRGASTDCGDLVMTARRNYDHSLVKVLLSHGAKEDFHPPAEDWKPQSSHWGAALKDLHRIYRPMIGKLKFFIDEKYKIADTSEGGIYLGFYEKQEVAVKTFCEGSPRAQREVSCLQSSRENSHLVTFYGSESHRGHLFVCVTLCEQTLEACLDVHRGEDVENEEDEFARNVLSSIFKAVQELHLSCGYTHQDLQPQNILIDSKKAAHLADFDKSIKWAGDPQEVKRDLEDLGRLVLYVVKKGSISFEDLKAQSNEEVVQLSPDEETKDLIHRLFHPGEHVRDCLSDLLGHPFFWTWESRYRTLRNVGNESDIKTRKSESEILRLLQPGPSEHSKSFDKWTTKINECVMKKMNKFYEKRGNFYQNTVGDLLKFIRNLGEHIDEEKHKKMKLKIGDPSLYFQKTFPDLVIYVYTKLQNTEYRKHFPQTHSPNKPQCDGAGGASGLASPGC
Sequence of UniProt O94855 (O94855 whole entry, looked up): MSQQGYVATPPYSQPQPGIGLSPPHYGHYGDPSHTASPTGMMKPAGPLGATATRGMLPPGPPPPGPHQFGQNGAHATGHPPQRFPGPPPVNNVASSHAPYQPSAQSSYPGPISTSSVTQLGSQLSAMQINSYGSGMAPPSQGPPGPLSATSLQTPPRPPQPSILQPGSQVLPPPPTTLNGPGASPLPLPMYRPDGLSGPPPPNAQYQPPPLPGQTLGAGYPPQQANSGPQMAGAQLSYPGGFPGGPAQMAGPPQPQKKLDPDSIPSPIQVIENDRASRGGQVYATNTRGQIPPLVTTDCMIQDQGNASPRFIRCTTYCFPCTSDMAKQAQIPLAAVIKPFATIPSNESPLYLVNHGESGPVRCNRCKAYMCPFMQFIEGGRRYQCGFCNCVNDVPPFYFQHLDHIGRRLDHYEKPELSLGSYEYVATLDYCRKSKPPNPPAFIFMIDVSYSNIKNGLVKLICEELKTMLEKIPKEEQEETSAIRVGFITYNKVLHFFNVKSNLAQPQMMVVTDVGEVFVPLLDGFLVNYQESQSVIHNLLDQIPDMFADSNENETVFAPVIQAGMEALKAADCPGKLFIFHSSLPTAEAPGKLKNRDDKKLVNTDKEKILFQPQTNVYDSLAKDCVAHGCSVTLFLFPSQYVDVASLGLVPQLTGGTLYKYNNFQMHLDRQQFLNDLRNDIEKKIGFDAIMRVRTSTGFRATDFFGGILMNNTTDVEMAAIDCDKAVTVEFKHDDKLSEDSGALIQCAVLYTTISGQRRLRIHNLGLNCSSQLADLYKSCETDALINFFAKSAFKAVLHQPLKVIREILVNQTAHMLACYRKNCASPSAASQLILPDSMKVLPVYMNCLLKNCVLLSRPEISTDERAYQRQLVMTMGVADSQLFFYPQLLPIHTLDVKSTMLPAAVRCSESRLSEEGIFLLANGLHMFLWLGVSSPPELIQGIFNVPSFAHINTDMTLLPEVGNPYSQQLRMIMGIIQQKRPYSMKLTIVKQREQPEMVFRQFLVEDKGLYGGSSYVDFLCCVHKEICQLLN
Sequence of UniProt Q9BVS4 (Q9BVS4 whole entry, looked up): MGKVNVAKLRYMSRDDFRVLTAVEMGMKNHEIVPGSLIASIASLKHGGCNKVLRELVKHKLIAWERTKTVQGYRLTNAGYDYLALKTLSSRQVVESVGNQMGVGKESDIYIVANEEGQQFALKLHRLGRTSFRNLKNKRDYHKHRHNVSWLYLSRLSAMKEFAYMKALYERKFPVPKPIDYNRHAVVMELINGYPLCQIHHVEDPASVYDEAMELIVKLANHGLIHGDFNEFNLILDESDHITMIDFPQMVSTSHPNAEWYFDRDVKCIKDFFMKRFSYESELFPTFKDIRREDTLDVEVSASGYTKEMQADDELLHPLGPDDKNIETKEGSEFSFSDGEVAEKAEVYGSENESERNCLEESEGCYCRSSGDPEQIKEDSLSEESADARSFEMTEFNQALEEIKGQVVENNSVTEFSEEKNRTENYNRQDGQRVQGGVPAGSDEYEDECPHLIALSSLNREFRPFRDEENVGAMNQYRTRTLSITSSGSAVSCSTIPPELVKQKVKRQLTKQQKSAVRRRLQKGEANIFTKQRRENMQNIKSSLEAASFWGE
Sequence of UniProt P61224 (P61224 whole entry, looked up): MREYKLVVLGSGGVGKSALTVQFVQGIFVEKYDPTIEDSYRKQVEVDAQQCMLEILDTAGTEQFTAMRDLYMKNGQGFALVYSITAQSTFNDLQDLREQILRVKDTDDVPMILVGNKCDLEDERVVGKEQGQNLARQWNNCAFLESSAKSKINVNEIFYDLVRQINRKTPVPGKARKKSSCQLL

Target	log2 fold change (nilotinib)	log2 fold change [1]	log2 fold change (dasatinib)	log2 fold change [2]	log2 fold change [3]	log2 fold change (quisinostat)	log2 fold change (tipifarnib)	log2 fold change [4]	log2 fold change [5]	log2 fold change [6]	log2 fold change [7]	log2 fold change (vorinostat)	log2 fold change (silmitasertib)	log2 fold change [8]	log2 fold change (entospletinib)
RNASEL (UniProt Q05823)	-0.034	0.035	-0.014	-0.013	0.02	-0.06	-0.016	0.042	0.026	-0.064	-0.005	-0.298 (active)	0.055	-0.021	-0.023
RAE1 (UniProt P78406)	-0.093	0.042	0.002	0.012	0.033	0.038	-0.053	0.026	0.024	0.015	0.007	-0.126	-0.022	-0.062	-0.024
SCCPDH (UniProt Q8NBX0)	0.12	-0.002	0.058	0.151	-0.019	-0.058	0.049	-0.217	-0.081	0.022	-0.129	0.34	-0.19	0.115	0.087
REEP6 (UniProt Q96HR9)	0.058	0.1	0.204	0.041	0.009	-0.072	0.001	-0.03	0.155	-0.023	-0.031	0.068	-0.083	-0.028	-0.059
RABGGTB (UniProt P53611)	0.005	0.003	0.017	0.006	-0.009	-0.02	-0.013	0.033	-0.016	0.031	-0.058	-0.286 (active)	0.006	-0.005	-0.044
RIOK2 (UniProt Q9BVS4)	0.002	0.034	0.01	0.537 (active)	-0.023	-0.054	-0.013	0.05	0.198	-0.03	-0.022	-0.098	0.096	0.008	0.315
RPS26P11 (UniProt Q5JNZ5)	0.026	0.027	-0.017	0.044	0.02	-0.151	0.004	-0.036	0	-0.004	-0.026	0.114	0.049	-0.113	-0.035
RINT1 (UniProt Q6NUQ1)	0.043	0.075	-0.115	0.028	0.012	-0.029	-0.044	0.071	0.001	-0.014	0.078	-0.321 (active)	0.038	0.034	-0.089
SDHC (UniProt Q99643)	-0.009	0.056	-0.001	-0.006	-0.015	0	-0.068	-0.057	-0.016	0.028	-0.046	-0.196	0.048	-0.071	0.088
SEH1L isoform 1 (UniProt Q96EE3)	-0.009	-0.019	0.032	0.006	0.007	-0.008	-0.008	0	0.003	-0.028	0.056	-0.001	-0.02	-0.008	-0.011
RDH10 (UniProt Q8IZV5)	-0.004	0.011	0.132	0.026	-0.022	0.05	0.042	-0.002	-0.084	0.073	-0.038	-0.007	0.006	-0.042	0.162
RBBP8 isoform 2 (UniProt Q99708)	-0.07	-0.003	0.063	0.081	0.031	0.074	0.022	0.033	0.035	-0.026	-0.035	0.076	-0.13	-0.028	-0.002
RFC4 (UniProt P35249)	0.001	-0.029	-0.068	-0.002	0.047	-0.016	-0.004	0.03	0.015	-0.011	0.013	-0.423 (active)	0.033	0.008	0.006
RPLP0P6 (UniProt Q8NHW5)	0.01	-0.027	0.018	0.001	0.026	-0.049	-0.02	0.002	0.005	-0.016	0.009	0.123	0.004	-0.003	0.017
RAP1B (UniProt P61224)	0.032	0	0.045	0.027	-0.002	-0.007	-0.034	-0.007	-0.029	-0.025	0.048	0.078	-0.036	-0.024	-0.012
SDHA (UniProt P31040)	0.035	0.009	0.016	0.004	-0.033	-0.022	-0.034	-0.037	-0.013	0.007	0.007	0.058	-0.014	-0.028	-0.006
SEC24D isoform 2 (UniProt O94855)	-0.006	-0.016	-0.004	-0.029	0.002	0.01	0.001	-0.012	-0.004	0.006	-0.017	-0.251 (active)	0.037	-0.013	-0.003
SAMHD1 (UniProt Q9Y3Z3)	-0.006	0.008	-0.026	0.013	0.066	-0.02	0.03	0.054	0.046	0.004	-0.012	-0.352 (active)	-0.002	0.032	0.031
